# This is a sample that favours compounds with a hit; in the whole collection about 3.5% have one here.
# Mtb hypoxia rep: inhibitors of hypoxia-regulated fluorescent reporter in Mycobacterium tuberculosis; M. tuberculosis hypoxia-regulated fluorescent reporter, fluorescence; fluorescence inhibition, % (no concentration beside the values); 300,000 compounds, 0.1% hits; AID 1159583; in the data active = fluorescence inhibition mostly above about 23%, no sharp cut-off; inactive = mostly below about 17%
# FBA Mtb inh: Mtb fructose-bisphosphate aldolase inhibition; purified M. tuberculosis FBA, fluorescence read-out; inhibition, % at 1 µM; 360,000 compounds, 2.3% hits; in the data active = inhibition above about 27%;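 also: 0% = vehicle and 100% = reference inhibitor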
# Target sequence (P9WQA3 whole entry, looked up): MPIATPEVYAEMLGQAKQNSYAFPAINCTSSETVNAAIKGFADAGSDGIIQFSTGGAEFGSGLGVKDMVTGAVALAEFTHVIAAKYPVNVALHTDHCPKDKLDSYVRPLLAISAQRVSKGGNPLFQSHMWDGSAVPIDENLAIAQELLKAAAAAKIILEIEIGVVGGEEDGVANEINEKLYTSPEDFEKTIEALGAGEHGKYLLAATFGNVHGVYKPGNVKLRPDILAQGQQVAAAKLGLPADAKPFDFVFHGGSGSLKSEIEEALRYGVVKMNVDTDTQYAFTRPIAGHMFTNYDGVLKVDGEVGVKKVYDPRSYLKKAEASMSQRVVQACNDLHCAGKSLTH
# GDH-TPI inh: inhibits GDH-TPI coupling enzymes, artifact for Mtb FBA screen | GDH-TPI coupled enzyme counterscreen, NADH absorbance | inhibition, % at 4.8 µM | 360,000 compounds, 1.2% hits | AID 588335; in the data active = inhibition above about 30%;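 also: 0% = DMSO wells and 100% = wells lacking the enzyme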
# Mtb UGM inh: blocks M. tuberculosis UGM enzyme; P9WIQ1; purified UGM, fluorescence polarization probe displacement; inhibition, % at 10 µM; 320,000 compounds, 0.06% hits; in the data active = inhibition above about 10%, passing the limit was not always enough
# Rv3671c inh: inhibitors of M. tuberculosis serine protease Rv3671c. P9WHR9. inhibition, % at 5.96 µM. 320,000 compounds, 0.048% hits; in the data active = inhibition above about 38%;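 also: extracellular domain of Rv3671c used as enzyme; 0% = enzyme with DMSO and 100% = no enzyme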
# FadD28 binding: inhibitors of Mycobacterium tuberculosis FadD28 bisubstrate binding | FadD28 bisubstrate probe binding, fluorescence polarization | inhibition, % at 12.5 µM | 360,000 compounds, 0.22% hits | AID 588549; in the data active = inhibition above about 8.5%, passing the limit was not always enough
# * hit, by the source's call; nt = no result given; + = active, no number.
SMILES,Mtb hypoxia rep,FBA Mtb inh,GDH-TPI inh,Mtb UGM inh,Rv3671c inh,FadD28 binding
COc1ccc(CN2C(=O)NC(=O)/C(=C/c3ccc([N+](=O)[O-])s3)C2=O)cc1,nt,-6,31*,-2,-9,33*
COc1cc(CCCN2CCNCC2c2ccccc2)cc(OC)c1OC (configuration not stated),0,nt,nt,nt,nt,nt
Cc1ccc(-c2cc(C(=O)N(C)CC(=O)Nc3ccccc3Br)c3ccccc3n2)o1,0,120*,11,-1,-8,-2
CC(=NNC(=O)COc1ccccc1)c1cccs1,5,nt,nt,nt,nt,nt
COC(=O)CSc1nc2sc3c(c2c(=O)n1-c1ccc(OC)cc1)CCN(C)C3,9,4,20,nt,nt,-4
O=C(NN=Cc1cc(Br)c(O)c(Br)c1)C1CC1,7,nt,nt,nt,nt,nt
CCOC(=O)C1C2COc3cc(OC)ccc3C2N2C(=O)N(c3cccc(Cl)c3)C(=O)[C@@]12C (some centres not stated),13,nt,nt,nt,nt,nt
NC(=S)N=Nc1c(O)[nH]c2cc(F)c(F)cc12,-1,-5,12,0,3,-4
NC(=O)c1cc2nc(-c3ccco3)cc(C(F)(F)F)n2n1,16,24,28,-3,11,-1
Cc1ccc(CN2CCN(N=Cc3ccco3)CC2)c(C)c1,-3,nt,nt,nt,nt,nt
Cc1ccccc1C=CC(=O)NCC(=O)N1CCC(N(C)C2CCCCC2C)CC1 (configuration not stated),6,nt,nt,nt,nt,nt
NC(=O)c1cc2ccc(O)cc2oc1=NCc1ccccc1,-2,+,15,nt,-21,-2
CC(=O)Nc1c(C#N)c(-c2ccccc2)c(C#N)c(=O)n1-c1ccc(C)cc1,nt,1,33*,nt,nt,-2
CCC1=NN2C(=N)/C(=C\c3ccc(SCc4ccco4)o3)C(=O)N=C2S1,-2,-11,22,-4,-115,11*
Cc1cccc(-n2c(C)cc(/C=N/NC(=O)c3ccc(CN4CCOCC4)cc3)c2C)c1,nt,1,45*,0,-4,-3
COc1ccc(CC(=O)N2CCN(C(=O)Cc3ccc(OC)cc3)CC2)cc1,nt,4,1,2,6,-2
CC(NC(=O)c1coc(=O)c(Br)c1)c1ccccc1 (configuration not stated),10,nt,nt,nt,nt,nt
COc1ccccc1Oc1c(C)oc2c(CN(C)C)c(O)ccc2c1=O,1,+,23,4,-31,-2
O=C1NC(=O)N(Cc2ccc(F)cc2)C(=O)/C1=C\c1ccc([N+](=O)[O-])s1,nt,-3,30,1,-97,28*
COc1ccc(/C(C#N)=C/c2ccccn2)cc1,nt,24,32*,-1,-11,-5
Cc1c(C=NO)sc2ccccc12,-3,nt,nt,nt,nt,nt
COc1cc(/C=N/Nc2ccc(C(=O)O)cc2)ccc1O,nt,2,33*,1,-8,2
C/C(C=NNC(=O)c1cc(C)oc1C)=C\c1ccccc1,10,nt,nt,nt,nt,nt
O=C(NCCc1ccccc1)c1ccc(=O)[nH]c1,4,7,11,0,-2,2
COc1cc(/C=N/NC(=O)c2cc(C3CC3)[nH]n2)ccc1O,nt,-3,44*,2,-4,-3
SMILES,Mtb hypoxia rep,FBA Mtb inh,GDH-TPI inh,Mtb UGM inh,Rv3671c inh,FadD28 binding
Cc1ccc2nc(SCC(=O)NN=Cc3ccco3)cc(C)c2c1,15,nt,nt,nt,nt,nt
N#CC(=Cc1cn(CC(=O)O)c2ccccc12)C(=O)NCc1ccccc1,2,nt,nt,nt,nt,nt
CCOC(=O)NN=C1CC(C)CC(C)(C)C1 (configuration not stated),8,nt,nt,nt,nt,nt
CCOC(=O)C1C2COc3ccccc3C2N2C(=O)N(c3ccc(C(F)(F)F)cc3)C(=O)[C@@]12C (some centres not stated),-6,nt,nt,nt,nt,nt
Cc1ccc(S(=O)(=O)N2C(c3ccc(Cl)cc3)CC=C(C(=O)O)C2c2cccc(Cl)c2)cc1 (configuration not stated),8,nt,nt,nt,nt,nt
c1ccc(-c2oc3ncnc(NCCCn4ccnc4)c3c2-c2ccccc2)cc1,3,51*,6,-2,-1,-15
CC(=NNS(=O)(=O)c1ccccc1)c1ccc(NC(=O)C2CC2)cc1,11,nt,nt,nt,nt,nt
CN(C)CCCN(Cc1ccccc1)C(=S)Nc1ccc(OC(F)F)cc1,18,142*,7,2,-2,-1
c1ccc(-c2ccc(C3=Nn4c(nnc4-c4cc(-c5ccccc5)n[nH]4)SC3)cc2)cc1,22,-3,44*,-1,-56,-4
C=CC(=O)N1CC=CC(c2ccc(OC)cc2)N(Cc2ccc(F)cc2)C(=O)C1 (configuration not stated),-1,nt,nt,nt,nt,nt
FC(F)(F)c1ccc(NN=Cc2cccnc2)nc1,5,nt,nt,nt,nt,nt
Cc1c(C(=O)/C=C/N(C)C)nnn1-c1ccc(Cl)c(Cl)c1,2,-2,42*,-1,-5,4
COc1cc(/C=N/NC(=O)C2C3CCCCC32C)cc(Br)c1O (configuration not stated),nt,14,51*,3,4,-1
Cc1cc(-n2c(=O)c(C#N)cc3c(=O)n4cccc(C)c4nc32)no1,3,+,-7,0,-3,-1
CNC(=O)/C(C#N)=C/c1c(N2CC(C)OC(C)C2)nc2ccccn2c1=O (configuration not stated),15,124*,12,0,-9,-2
CC(C)CC(NC(=O)c1nc[nH]c1C(=O)NCc1ccc(CNC(=O)OC(C)(C)C)cc1)C(=O)OC(C)(C)C (configuration not stated),-1,nt,nt,nt,nt,nt
O=C(NCCCO)/C(=C/c1ccc(-c2cccc([N+](=O)[O-])c2)o1)NC(=O)c1ccccc1,1,0,28,-1,5,0
CC(C)Oc1ccccc1C=NNC(=O)C1CC1,8,nt,nt,nt,nt,nt
O=C1CN(c2nc3nonc3nc2N2CCCCC2)CCN1,-1,-3,35*,1,0,-2
CCC(=NNC(=O)Nc1ccccc1)c1ccccc1,3,nt,nt,nt,nt,nt
COc1cc(OC)cc(-c2c(C#Cc3ccsc3)c3cc(-c4ccccc4OC)ccc3n2C)c1,14,19,39*,2,-3,-2
COc1cccc(CNC(=O)CCNC(=O)c2ccccc2OC)c1,-4,0,3,-2,-9,-2
Cc1ccc(NC(=O)CN2C(=O)N/C(=C/c3cc(C)n(-c4ccc(C(=O)O)cc4)c3C)C2=O)cc1,3,7,10,nt,nt,52*
Cc1cccc(N2C(=O)NC(=O)/C(=C\c3ccc(N4CCOCC4)cc3)C2=O)c1,7,-4,31*,2,-5,0
CCCCc1cc(=O)oc2c3c(cc(OCC(=O)N4CCC[C@H]4C(=O)O)c12)OC(C)(C)CC3,nt,+,27,-4,4,1
CCOC(=O)c1nc(-c2ccccc2)oc1N(C)C,nt,131*,15,1,-2,2
Cc1ccc(C=NN2C(=O)c3ccccc3NC2c2ccc(C)cc2)cc1 (configuration not stated),5,nt,nt,nt,nt,nt

# Assay outcomes from PubChem.
